The text below walks through data of PubChem BioAssay AID623868 (Vanderbilt High Throughput Screening Facility, 2012).

Structures are written as SMILES. Hit rate of the full screen: of about 2,100 compounds, about 760 (36%) were called active. These entries were drawn from the full list. A number with no mark means an inactive call.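 Rule for the calls: active = thallium-flux fluorescence traces judged by eye to show enhanced or reduced glutamate response, manual score 1 or -1, so both directions (some results past the limit were not filed as active); inactive = the rest, including fluorescent or raised-baseline compounds.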

A short description of this assay: non-GIRK thallium flux modulation in mGlu8 cells, confirmation, counter-screen for GIRK activator project, cell-based, HEK-293 rmGlu8, no GIRK (AID 623868).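 Note: extra codes mark interference with 3 for fluorescent and 4 for baseline rise.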 Conditions: thallium flux fluorescence, at 10 µM, actives lie on both sides, codes: 1 enhancer, -1 blocker, 0 none, thallium stimulus containing EC20 glutamate. For orientation: The purpose of a counterscreen is to sort out artefacts and off-target activity.
For `COC(=O)c1ccc(-n2c(C)cc(C(=O)CSc3ccc(NC(C)=O)cc3)c2C)cc1`, the manual score was 0. Regarding `O=c1c2c(nc3c(-c4ccc(Cl)cc4)c[nH]n13)CCCC2`, the manual score is 1 (active). The result for `Cn1c(=O)c(NCCO)c2c3c(cccc31)C(=O)c1ccccc1-2` reads 3. With `COc1ccc(CNC(=O)CSCc2ccccc2Cl)cc1`, the manual score was -0.5.

On to `CC(C)OCCCn1c(=S)[nH]c2cc3c(cc2c1=O)OCO3`, for which the manual score was 1 (active). As for `CCOC(=O)C1=C(C)NC2=C(C(=O)CC(c3ccc(OC)c(OC)c3)C2)C1c1ccc(C)o1` (stereo not drawn), the manual score is 0. The same measure for `CC1CCc2c(sc(NS(=O)(=O)c3ccccc3)c2C(=O)OC(C)C)C1` (stereo not drawn): 1 (active); for `O=C(C[n+]1cc(-c2ccccc2)n2c1CCC2)OCc1ccccc1`: 0; for `CC(C)(C)S(=O)(=O)c1ccc(S(=O)(=O)C(C)(C)C)s1`: 0. The same measure for `CC/C(=N\NC(=S)Nc1cc(C)ccc1C)c1ccc(OC(F)F)cc1`: 0. The same measure for `C#CCSc1nnc(-c2cccc3ccccc23)o1`: 0; for `O=C(COc1ccccc1)NNC(=S)NC(=O)c1ccc(Cl)cc1Cl`: 1 (active); for `CCOC(=O)c1cnc(SCC(=O)Nc2nc(C)c(C)s2)nc1N`: 0.

For `O=C(NCc1ccccc1)c1ccc2c(=O)n(CCCN3CCCC3=O)c(=S)[nH]c2c1`, the manual score is 0. As for `COc1ccc2c(-c3ccccc3)cc(SCC(=O)N(C)C3CCS(=O)(=O)C3)nc2c1` (stereo not drawn), the manual score was 1 (active).

Consider `Cc1ccc2oc(-c3cccc(NC(=S)NC(=O)c4cccs4)c3)nc2c1`, for which the manual score is 1 (active). The result for `COc1ccccc1N=Cc1nc(-c2ccccc2)oc1OC(C)=O` reads -1 (active); that for `COc1cc(NC(=O)Cn2nnc(-c3ccccc3N)n2)cc(OC)c1`, 0; that for `CCOc1ccc(NC(=O)Cn2nnc(-c3ccccc3F)n2)cc1`, 0.

In the case of `COC(=O)c1c(NS(=O)(=O)c2ccc(C)cc2)sc2c1CCC(C)C2` (stereo not drawn), the manual score was 1 (active). The result for `C=C(C)CNC(=S)Nc1cccc2cnccc12` reads 0; that for `N#CC1(Cc2ccc([N+](=O)[O-])cc2)c2ccccc2C=CN1C(=O)c1ccccc1` (stereo not drawn), 0; that for `O=c1c2ccccc2[nH]c(=S)n1CCN1CCN(Cc2ccccc2)CC1`, 1 (active). The same measure for `Cc1csc(SCC(=O)Nc2nc3ccccc3s2)n1`: 0. As for `CNC(=S)N/N=C/c1ccc(C(C)C)cc1`, the manual score was 1 (active). The result for `CCc1nc(SCc2ccc(F)cc2)[nH]c(=O)c1C#N` reads 3. `CCOC(=O)C1=C(C)NC2=C(C(=O)C(C(=O)OCC)C(c3ccccc3OC)C2)C1c1ccccn1` (stereo not drawn): the manual score is 0. `Cc1ccc(NC(=O)CSc2nnc(CCNC(=O)OC(C)(C)C)o2)c(C)c1`: the manual score was 0. The result for `O=C(COc1ccc(Cl)cc1Cl)NNC(=S)Nc1ccc(F)cc1` reads 1 (active). The same measure for `CCCCCCn1c(=O)[nH]c2nc3cc(N)ccc3nc2c1=O`: 3; for `COc1ccc(NC(=O)Nc2ccccc2OC)cc1`: 0. Consider `O=C(CSc1nnc(-c2cccnc2)o1)OC1CCCCC1`, for which the manual score is -0.5. As for `Cc1ccc(C2CC2C(=O)NNC(=S)Nc2ccc(Cl)cc2)cc1` (stereo not drawn), the manual score was 0.5. On to `CCCCn1c(=O)nc2n(-c3ccccc3)c3ccccc3cc-2c1=O`, for which the manual score was 0. The same measure for `S=C(NN=C1C2CC3CC(C2)CC1C3)Nc1ccccc1`: 1 (active); for `CCOC(=O)c1c(C)[nH]c(C(=O)COC(=O)CNC(=O)c2ccc(Cl)cc2)c1C`: 0; for `CCOC(=O)c1sc2ncnc(NCc3ccco3)c2c1C`: 1 (active). As to `COc1ccc(-c2nnc3sc(C4CCCCC4)nn23)cc1OC`, the manual score was -0.5. The result for `O=C(CSc1nc(-c2ccc(F)cc2)cs1)N1CCOCC1` reads 0.

Take `CCOC(=O)CC1=C(C(=O)OCC)C(c2cccs2)C(C#N)=C(N)O1` (stereo not drawn): the manual score was -0.5. In the case of `Nc1nc(Nc2ccccc2)nc(NCc2ccco2)c1[N+](=O)[O-]`, the manual score is 0. The result for `COC(=O)NC(=S)Nc1ccc(Oc2ccc(Cl)cc2Cl)c(Cl)c1` reads 1 (active); that for `Cc1ccc(NC(=S)NCc2ccccc2)cc1[N+](=O)[O-]`, 0; that for `S=c1nn[nH]n1C12CC3CC(CC(C3)C1)C2`, 1 (active). For `CCCn1c(NCc2ccc(N(C)C)cc2)nc2ccccc21`, the manual score was 0. As for `O=C(CSc1nnnn1-c1cccc2c1CCCC2)NC1CCCC1`, the manual score is 0. Consider `S=c1nc[nH]c2c1sc1nc(-c3ccccc3)c3c(c12)CCCC3`, for which the manual score was 1 (active).

For the compound `S=c1[nH]cnc2scc(-c3ccccc3)c12`, the manual score is 1 (active). In the case of `COc1ccc(N(CC(=O)NC2CCCC2)C(=O)Cn2nnc(-c3ccc(C)cc3)n2)cc1`, the manual score is 0. As for `C/C(=N\NC(=O)c1cccc(F)c1)c1ccc(Br)s1`, the manual score was 1 (active). The result for `CC12CCC(C(=O)N(CSC(=S)N/N=C\c3ccccc3)C1=O)C2(C)C` (stereo not drawn) reads 1 (active); that for `Cc1ccccc1N=Nc1ccc(O)c2ncccc12`, 1 (active).

On to `CC(=O)c1cccc(NC(=O)CCOc2ccccc2)c1`, for which the manual score was 0.

On to `COc1cccc(C(=O)NC(=S)Nc2ccc([N+](=O)[O-])cc2C)c1`, for which the manual score is 1 (active). In the case of `CCn1c(-c2ccc(-c3ccccc3)cc2)c[nH]c1=S`, the manual score is 0. For the compound `O=C(C1CCC(Cn2c(=S)[nH]c3ccccc3c2=O)CC1)N1CCN(c2ccccc2)CC1` (stereo not drawn), the manual score was 0.

As to `COC(=O)C(CC(C)C)NC(=O)c1ccc([N+](=O)[O-])c(C)c1` (stereo not drawn), the manual score is 0. The same measure for `Cn1c(SCC(=O)c2cc3ccccc3o2)nnc1-c1ccccc1`: 0.

For the compound `O=C1OCCC1Sc1nc2cc(Cl)ccc2n1Cc1ccccc1` (stereo not drawn), the manual score was 1 (active).

Regarding `COC(=O)C1=NN(c2ccccc2)C2C(=O)N(c3ccccc3OC)C(=O)C12` (stereo not drawn), the manual score was 0.

Turning to `Cc1ccc(C)c(N2CCN(C(=O)CCCOc3cc(=O)n(C)c4ccccc34)CC2)c1`, the manual score was 0. As for `C=CCn1c(N)c(C(=O)OC(C)(C)C)c2nc3ccccc3nc21`, the manual score is -1 (active). The result for `CC(C)c1ccc2occ(-c3nn[nH]n3)c(=O)c2c1` reads 0; that for `CCOCc1c(C(=O)OCC(=O)Nc2ccc(C)c(S(=O)(=O)N(C)C)c2)oc2ccccc12`, 0; that for `O=C(NC(=S)Nc1ccccc1)c1cc(-c2ccccc2)nc2ccccc12`, 0.5. With `O=C(NC(=S)Nc1ccccc1N1CCOCC1)c1cccs1`, the manual score is 1 (active). The result for `Cc1ccc(NC(=S)Nc2ccc(Cl)c(Cl)c2)c(OC(F)F)c1` reads 0; that for `CCN(c1ccc2c(c1)OCO2)S(=O)(=O)c1cc(Br)cc2c1N(C(=O)C1CC1)CC2`, 0. The same measure for `Cc1ccc(CSc2nc3ccncc3[nH]2)cc1`: 0. For the compound `CC1(C)Cc2nc(NCCN3CCOCC3)c(C#N)cc2CO1`, the manual score was 0. On to `CC12CCC(C(=O)N3CCCc4ccccc43)(CC1=O)C2(C)C` (stereo not drawn), for which the manual score was 0.

As to `Cc1ccccc1NC(=O)C(=O)NC(C)CCc1ccccc1` (stereo not drawn), the manual score is 0.

Turning to `CCCN(CCC)C(=O)CSc1nc2ccccc2c(=O)n1C1CCCC1`, the manual score was -1 (active).

For the compound `CCCSc1nc2sc3c(c2c(=O)[nH]1)CCN(Cc1ccccc1)C3`, the manual score was 3. The result for `O=C(CC(=O)c1cc(Cl)ccc1O)c1ccccc1` reads 1 (active).

With `CCCC1COC(Cn2cncn2)(c2ccc(C)cc2)O1` (stereo not drawn), the manual score is 0.

`CCc1ccccc1N(C)C(=O)CCc1nc(-c2ccc(C)cc2)no1`: the manual score is 0. The result for `Cc1ccc(C2CC2c2n[nH]c(=S)n2-c2ccc(C)cc2)cc1` (stereo not drawn) reads 1 (active); that for `COC(=O)[C@H]1CCCN1C(=O)Nc1cccc(Oc2c(F)c(F)c(F)c(F)c2F)c1`, 0; that for `Cc1cc(NC(=O)COc2ccc(Cl)cc2Cl)n(-c2ccccc2)n1`, 0.

Regarding `Cc1ccc(-n2ncc3c(SCc4ccccc4)ncnc32)cc1`, the manual score is 1 (active). The result for `O=C(NC(=S)Nn1cnc2c(cnn2-c2ccccc2)c1=O)c1ccc(Oc2ccccc2)cc1` reads 1 (active); that for `Cc1ccc(-c2c(C)sc(NC(=O)C3C4CCC(O4)C3C(=O)O)c2C(=O)OC(C)C)cc1` (stereo not drawn), 0; that for `O=C1Nc2cc(S(=O)(=O)N3CCCC3)ccc2N2CCCC12` (stereo not drawn), 0.

Take `O=S(=O)(c1ccc(-c2nnc(SCc3nnc(-c4ccccc4)o3)o2)cc1)N1CCCC1`: the manual score was 0.

For `CCCCn1nc(C(=O)N2CCc3ccccc32)c2ccccc2c1=O`, the manual score was 0.

In the case of `O=S(=O)(c1ccccc1)N1CCN(C(=S)Nc2ccc(F)cc2)CC1`, the manual score was 0. The result for `O=C(c1ccccc1)N1CCCc2ccccc21` reads 0. The result for `O=C(N/N=C1/C(=O)c2cccc3cccc1c23)c1ccc(Cl)cc1` reads 1 (active). The result for `CCCCNC(=S)NC(=O)c1ccc([N+](=O)[O-])cc1` reads 1 (active); that for `CCC1CCCCN1CCCn1c(=S)[nH]c2ccccc2c1=O` (stereo not drawn), 1 (active). For `O=c1c2cccnc2[nH]c(=S)n1CCCN1CCN(c2ccc(F)cc2)CC1`, the manual score is 1 (active). Turning to `CCCc1nc2scc(-c3ccccc3)c2c(=O)n1N`, the manual score was 0. As to `C=CCCCCCCCCc1nc(=S)[nH][nH]1`, the manual score was 1 (active).

With `Fc1ccc(CSc2nc3ccccc3[nH]2)c2ccccc12`, the manual score is 0. The same measure for `CCOc1ccccc1Nc1nnc(Cc2ccccc2Cl)c(=O)[nH]1`: 0.

In the case of `O=C(Oc1c(Cl)cc(Cl)c2cccnc12)c1cccc([N+](=O)[O-])c1`, the manual score is 1 (active). Regarding `Cc1c(C(=O)O)[nH]c2c1C(=O)CC(c1ccc(Cl)cc1)C2` (stereo not drawn), the manual score is 0. The result for `Cc1[nH]c2ccccc2c1CN1CCc2ccccc2C1` reads 0; that for `O=C(Oc1ccccc1C(=S)N1CCCCC1)c1cc([N+](=O)[O-])cc([N+](=O)[O-])c1`, 0. As to `S=C(Nc1cccc(Cl)c1)Nc1cccc2cnccc12`, the manual score was 0. Turning to `Cn1cccc1-c1nc2ccc(NC(=O)c3cccs3)cc2[nH]1`, the manual score was 0. As for `N#C/C(=C/C=C/c1ccccc1)C(=O)Nc1ccccc1`, the manual score was 0. The result for `O=C(Nc1ccncc1)c1ccc2c(c1)C(=O)N(C1CCCCC1)C2=O` reads 0; that for `O=C(NNC(=O)c1cc(-c2ccccc2)n(-c2ccccc2)n1)c1cccc([N+](=O)[O-])c1`, 1 (active); that for `c1ccc(-c2nnc3ccc(N4CCCC4)nn23)cc1`, -1 (active).

With `O=C(NCCSCc1ccco1)Nc1cccc(Cl)c1`, the manual score was 0. Consider `Cc1cccc(C(=O)NC(=S)Nc2ccccc2C(F)(F)F)c1`, for which the manual score is 1 (active).
